Records with an inconclusive call do not appear. Where a call stands in place of a potency, no number is given. Unmarked numbers belong to inactive results. The source made the active and inactive calls. Calls come from the whole dose curve; as a rule, active = well fitted activation curve with a large enough effect in the signal ratio in the repeat runs, with a control signal flat (not every such curve was filed as active); inconclusive = weak or mixed curves; inactive = flat fitted curve, though single readings scatter; the % refers to the signal ratio.

Data on 40 compounds can be found in PubChem BioAssay (Tox21).
Potency is the fitted concentration of half-maximal effect.

This experiment is described as follows: qHTS assay for small molecule activators of the heat shock response signaling pathway (AID 743210). As to conditions: HeLa HSE-bla reporter, beta-lactamase ratio, 5 h; series mostly up to 62.6 µM. The text has this:
U.S. Tox21 Program National Center for Advancing Translational Sciences [NCATS] NIH Chemical Genomics Center [NCGC] U.S. Environmental Protection Agency [EPA] National Institutes of Environmental Health Sciences [NIEHS] National Toxicology Program [NTP] U.S. Food and Drug Administration [FDA] Tox21 Assay Overview: Various chemicals, environmental and physiological stress conditions may lead to the activation of heat shock response/ unfolded protein response (HSR/UPR). There are three heat shock transcription factors (HSFs) (HSF-1, -2, and -4) mediating transcriptional regulation of the human HSR. To identify the compounds that activate HSR signaling, HSE-bla HeLa cell line (Invitrogen, Carlsbad, CA, USA) containing a beta-lactamase reporter gene under the control of the heat shock response elements was used to screen the Tox21 10K compound library.
Tox21 Assay Protocol Summary: The CellSensor HSE-bla HeLa cells (Invitrogen, Carlsbad, CA, USA) were dispensed at 1500 cells/6uL/well into 1536-well black wall/clear bottom plates using a Multidrop combi (Thermo Fisher Scientific, Waltham, MA) dispenser. After the assay plates were incubated at 37 C and 5% CO2 overnight, 23 nL of compounds dissolved in DMSO, positive controls or DMSO only was transferred to the assay plate by a Pintool station (Kalypsys, San Diego, CA). The plates were incubated at 37 C for 5 h. After 1 uL of LiveBLAzerTM B/G FRET substrate was added using a Flying Reagent Dispenser (Beckman Coulter, Indianapolis, IN, USA), the plates were incubated at room temperature for 2.5 h, and fluorescence intensity was measured by an Envision plate reader (PerkinElmer, Shelton, CT).
(In general: Quantitative high-throughput screening tests each substance at several concentrations.)
As to `O=C(OCCOCCO)c1ccccc1Nc1cccc(C(F)(F)F)c1`, the Potency entry is “inactive”.

Turning to `NC(=O)Cn1c(=O)cc(CCN2CCN(c3nccc4sccc34)CC2)c2ccc(F)cc21`, the Potency result was “inactive”.

For `C=CCCCCCCCCCCCCCCCC`, the activation is -2.33% [at 5.95 µM].

For the compound `CCCCCCCCCCCC[N+](C)(C)CC(=O)[O-]`, the Potency result was “inactive”.

`NC(=O)N(O)[C@@H]1C=C[C@H](Oc2cccc(Oc3ccc(F)cc3)c2)C1`: the Potency entry was “inactive”.

Regarding `c1cnc2c(n1)CCCC2`, the Potency result was “inactive”.

For the compound `CC(Cl)C(Cl)Cl` (stereo not given), the Potency entry was “inactive”.

Take `CC(=O)Oc1ccc(C(=C2CCCCC2)c2ccc(OC(C)=O)cc2)cc1`: the Potency is 26.6 µM (active).

Consider `COc1cc2ncnc(Nc3ccc(F)c(Cl)c3)c2cc1OCCCN1CCOCC1`, for which the Potency result was “inactive”.

In the case of `O=C(O)c1cccnc1C(=O)O`, the Potency result is “inactive”.

Consider `CN1Cc2cc(C(=O)N3CCC(C4CCNCC4)CC3)ccc2N[C@@H](CC(=O)O)C1=O`, for which the Potency entry was “inactive”.

Take `O=C(CS)OCCOC(=O)CS`: the Potency result is “inactive”.

Turning to `CCn1nc(C)c2c1C(=O)NCC(c1ccc(O)cc1)=N2`, the Potency entry was “inactive”.

On to `CCC(Cc1ccccc1)(C(=O)c1ccc(N2CCOCC2)cc1)N(C)C` (stereo not given), for which the Potency result is “inactive”.

For the compound `CC(=O)N(c1onc(C)c1C)S(=O)(=O)c1ccc(N)cc1`, the Potency entry was “inactive”.

As for `Cc1nccn1-c1ccc(Sc2cccc(C3(C(N)=O)CCOCC3)c2)cc1`, the Potency result is “inactive”.

Regarding `CC1=NN(c2ccc(C(=O)O)cc2)C(=O)C1`, the Potency result was “inactive”.

For the compound `COc1ccc(CCC(=O)c2c(O)cc(O[C@@H]3O[C@H](CO)[C@@H](O)[C@H](O)[C@H]3O[C@@H]3O[C@@H](C)[C@H](O)[C@@H](O)[C@H]3O)cc2O)cc1O`, the Potency result is “inactive”.

With `CCCCOC(=O)CCS`, the Potency entry was “inactive”.

As for `CCC(=O)OC/C=C/c1ccccc1`, the Potency result was “inactive”.

On to `CCC(C(=O)OCCN(CC)CC)c1ccccc1` (stereo not given), for which the Potency entry was “inactive”.

As for `CCCCN(CCCC)C(=S)SSC(=S)N(CCCC)CCCC`, the Potency was 1.37 µM (active).

As to `C=CC(=O)NCOCC(C)C`, the Potency result was “inactive”.

In the case of `COCc1c(C(C)C)nc(C(C)C)c(/C=C/[C@@H](O)C[C@@H](O)CC(=O)O)c1-c1ccc(F)cc1`, the Potency result is “inactive”.

`COC(OC)(C(=O)c1ccccc1)c1ccccc1`: the Potency result is “inactive”.

Turning to `CC1(C)C(=O)N(Br)C(=O)N1Cl`, the Potency result is “inactive”.

Regarding `CC(=O)Nc1ccccc1C`, the Potency result was “inactive”.

On to `CCCCCCCCSCCO`, for which the Potency result was “inactive”.

On to `C[Si]1(C)O[Si](C)(C)O[Si](C)(C)O1`, for which the Potency entry is “inactive”.

Turning to `CCn1cc(C(=O)O)c(=O)c2cc(F)c(N3CCNCC3)nc21`, the Potency result is “inactive”.

For `C=C(C)C(=O)OCCOC(=O)CC(C)=O`, the Potency result was “inactive”.

For `C1COCO1`, the Potency entry was “inactive”.

Regarding `Cc1ccnc2ccccc12`, the Potency entry is “inactive”.

For the compound `C=CC(=C)CCCC(C)(C)OC(C)=O`, the Potency result is “inactive”.

In the case of `CCN(CC)CCNC(=O)c1ccc(NC(C)=O)cc1`, the Potency result is “inactive”.

Turning to `O=c1[nH]c2ccc(S(=O)CCN3CCC(Cc4ccc(F)cc4)CC3)cc2o1` (stereo not given), the Potency result is “inactive”.

Consider `Cc1ccccc1N1C(=O)c2cc(S(N)(=O)=O)c(Cl)cc2NC1C` (stereo not given), for which the Potency entry was “inactive”.

As to `Cc1ccc(Nc2nccc(N(C)c3ccc4c(C)n(C)nc4c3)n2)cc1S(N)(=O)=O`, the Potency entry is “inactive”.

Regarding `CC#N`, the Potency result was “inactive”.

`CC(=O)CC(c1ccc([N+](=O)[O-])cc1)c1c(O)c2ccccc2oc1=O` (stereo not given): the Potency result is “inactive”.
